Results from PubChem BioAssay (NCI).
This is part of a sample that, as a whole, favours compounds with a hit. Of some 83,000 tested, about 20% had one in any assay.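 Results are percent growth after 48 hours of single-concentration exposure. 100 means growth as in untreated cells, lower positive values show inhibition; negative values down to -100 show cell death.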 Activity calls are given as the source filed them. How the source made its calls: active means growth percent below 10; inactive means the rest.

Columns and labels:
Assay in all cases: NCI-60 one-dose screen, 48 h (100 = growth as untreated, 0 = no growth, -100 = all killed)
Details in all cases: 10 µM unless noted
T-47D breast = tested on: T-47D breast
BT-549 breast = tested on: BT-549 breast
MDA-MB-435 melanoma = tested on: MDA-MB-435 melanoma
SW-620 colon = tested on: SW-620 colon
MCF7 breast = tested on: MCF7 breast
HCT-116 colon = tested on: HCT-116 colon
HCC-2998 colon = tested on: HCC-2998 colon
KM12 colon = tested on: KM12 colon

Measured: growth

NC(=O)n1c(=O)n(-c2cccc(C(F)(F)F)c2)c(=O)c2cc(-c3ccc(F)cc3F)ccc21
inactive: SW-620 colon 14.1% | HCC-2998 colon 10.7%
active: T-47D breast -14% | BT-549 breast -12.5% | MDA-MB-435 melanoma 0.406% | MCF7 breast 0.6% | HCT-116 colon 2.24% | KM12 colon 5.24%

CN1CCN(Cc2ccc(NC(=O)c3cncc(C#Cc4cnc5ccc(N6CCOCC6)nn45)c3)cc2C(F)(F)F)CC1
active: T-47D breast -5.39% | BT-549 breast -71.7% | MDA-MB-435 melanoma -65% | SW-620 colon -19.2% | MCF7 breast -69% | HCT-116 colon -76.2% | HCC-2998 colon -33.2% | KM12 colon -46.2%

CC1CC(=O)C2=C(C1)Nc1ccc(Br)cc1CC2c1c[nH]c2ccc(Br)cc12 (stereo not drawn)
inactive: T-47D breast 33.4% | BT-549 breast 64.9% | SW-620 colon 33.5% | MCF7 breast 16.7% | HCT-116 colon 24.2% | HCC-2998 colon 69.6% | KM12 colon 28.1%
active: MDA-MB-435 melanoma -18.5%

O=S(=O)(Oc1ccc(-c2cn3ccsc3n2)cc1)c1cccc(C(F)(F)F)c1
inactive: T-47D breast 103% | BT-549 breast 119% | MDA-MB-435 melanoma 99.5% | SW-620 colon 97.4% | MCF7 breast 90.1% | HCT-116 colon 104% | HCC-2998 colon 120% | KM12 colon 102%

COc1ccc2c(c1)C=CC1(O2)Oc2ccc(OC)cc2C=C1C (stereo not drawn)
active: MDA-MB-435 melanoma -35.3%
inactive: T-47D breast 45% | BT-549 breast 26.5% | SW-620 colon 29.8% | MCF7 breast 12.1% | HCT-116 colon 12.4% | HCC-2998 colon 24.1% | KM12 colon 27.9%

N#Cc1cccc(-c2cc(-c3ccc4c(c3)OCCO4)[nH]n2)c1
active: MDA-MB-435 melanoma -24.6%
inactive: T-47D breast 36.4% | BT-549 breast 49.3% | SW-620 colon 27.5% | MCF7 breast 12.2% | HCT-116 colon 23.1% | HCC-2998 colon 47.3% | KM12 colon 36.4%

C[C@]12CC[C@H]3[C@@H](CC=C4C[C@@H](O)CC[C@@]43C)[C@@H]1CC[C@@H]2[C@](C)(O)CCc1cccnc1
inactive: T-47D breast 36.3% | BT-549 breast 47.7% | MDA-MB-435 melanoma 64% | SW-620 colon 83.1% | MCF7 breast 35.2% | HCT-116 colon 51.9% | HCC-2998 colon 86.7% | KM12 colon 70.2%

NC1CC2(CCN(c3cnc(C(=O)Nc4cc(F)cc5cccnc45)cn3)CC2)C1
inactive: T-47D breast 64.5% | BT-549 breast 84.8% | MDA-MB-435 melanoma 70.9% | SW-620 colon 42.8% | MCF7 breast 46.2% | HCT-116 colon 38.5% | HCC-2998 colon 83.7% | KM12 colon 81.7%

O=C(CCCCCCN1CC(=O)N2[C@@H](c3ccccc3Br)c3[nH]c4ccccc4c3C[C@H]2C1=O)NO
inactive: T-47D breast 19.2% | BT-549 breast 87.1% | MDA-MB-435 melanoma 27.8% | SW-620 colon 24.7% | MCF7 breast 21.4% | HCT-116 colon 12.7% | HCC-2998 colon 56.9% | KM12 colon 73%

COc1ccc(/C=N/NC(=O)c2c(N)nn(C)c2Nc2ccccc2)cc1
inactive: T-47D breast 42.4% | BT-549 breast 14% | SW-620 colon 16% | MCF7 breast 17.6% | HCT-116 colon 15% | HCC-2998 colon 59.2% | KM12 colon 27.8%
active: MDA-MB-435 melanoma -31%

O=C(CCCCCCN1CC(=O)N2[C@@H](C3CC3)c3[nH]c4ccccc4c3C[C@H]2C1=O)NO
inactive: T-47D breast 66.1% | BT-549 breast 104% | MDA-MB-435 melanoma 40.3% | SW-620 colon 61.2% | MCF7 breast 39.9% | HCT-116 colon 33.4% | HCC-2998 colon 108% | KM12 colon 84.2%

C=C1CCc2nc(SCC(=O)O)ccc2N1
inactive: T-47D breast 98.5% | BT-549 breast 114% | MDA-MB-435 melanoma 101% | SW-620 colon 106% | MCF7 breast 99.5% | HCT-116 colon 98% | HCC-2998 colon 103% | KM12 colon 102%

Clc1ccc2[nH]cc(-c3nn4cc(-c5cccnc5)nc4s3)c2c1
inactive: T-47D breast 71.5% | BT-549 breast 110% | MDA-MB-435 melanoma 101% | SW-620 colon 104% | MCF7 breast 72.3% | HCT-116 colon 99.8% | HCC-2998 colon 117% | KM12 colon 98%

O=C(CCCCCCNC(=O)C(O)(O)C(F)(F)F)Nc1ccc(-c2ccccc2)cc1
active: MDA-MB-435 melanoma 7.66% | SW-620 colon 2.53% | MCF7 breast 9.59% | HCT-116 colon 4.14% | HCC-2998 colon -0.948% | KM12 colon 8.38%
inactive: T-47D breast 11.5% | BT-549 breast 14.8%

O=C(Nc1cccc(C(F)(F)F)c1)N1CCN(c2cc(-c3cn(-c4ccccc4)nc3-c3cccc(O)c3)ccn2)CC1
active: T-47D breast -5.55%
inactive: BT-549 breast 55.4% | MDA-MB-435 melanoma 47.3% | SW-620 colon 52.3% | MCF7 breast 25.3% | HCT-116 colon 27.4% | HCC-2998 colon 86.3% | KM12 colon 32%

NCCNC(=O)c1cccc(COc2ccccc2NC(=O)c2cc(Br)c(Br)[nH]2)c1
inactive: T-47D breast 75.9% | BT-549 breast 130% | MDA-MB-435 melanoma 96.2% | SW-620 colon 35.1% | MCF7 breast 16.9% | HCT-116 colon 20.2% | HCC-2998 colon 99.8% | KM12 colon 89.7%
